Legend:
Assay in all cases: yeast three-hybrid, YBZ-1, SC-Leu-His + 0.5 mM 3-AT, 4 days
Conditions in all cases: tags: N-Gal4 AD-HA kept; label: inside an RPR1-promoter hybrid RNA with tandem MS2 sites; ssRNA
PUM1 PUF domain R1-TFE = PUM1 PUF domain R1-TFE (Homo sapiens, UniProt Q14671 828-1176, S863T;R864F;Q867E)
How it was run: (§1)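 Repeat regions from input (SC-Leu) and selection (SC-Leu-His + 0.5 mM 3-AT) plates were PCR-amplified and Illumina-sequenced after four days of growth. The cells were strain YBZ-1 with a LexA–MS2 coat fusion and a HIS3 reporter, co-expressing Pumilio-1 PUF domain libraries and matching RNA elements from a centromeric plasmid. The interaction score is the log change in variant frequency from input to selection, taken in log2 with a pseudocount of 1 for absent variants.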

PUM1 PUF domain R8-GWQ = PUM1 PUF domain R8-GWQ (Homo sapiens, UniProt Q14671 828-1176, N1122G;Y1123W)
How it was run: as §1

PUM1 PUF domain R4-SCS = PUM1 PUF domain R4-SCS (Homo sapiens, UniProt Q14671 828-1176, N971S;H972C;Q975S)
How it was run: as §1

PUM1 PUF domain R4-HNI = PUM1 PUF domain R4-HNI (Homo sapiens, UniProt Q14671 828-1176, N971H;H972N;Q975I)
How it was run: as §1

PUM1 PUF domain R6-LFC = molecular target: T1, PUM1 PUF domain R6-LFC (Homo sapiens, UniProt Q14671 828-1176, N1043L;Y1044F;Q1047C)
T1 sequence: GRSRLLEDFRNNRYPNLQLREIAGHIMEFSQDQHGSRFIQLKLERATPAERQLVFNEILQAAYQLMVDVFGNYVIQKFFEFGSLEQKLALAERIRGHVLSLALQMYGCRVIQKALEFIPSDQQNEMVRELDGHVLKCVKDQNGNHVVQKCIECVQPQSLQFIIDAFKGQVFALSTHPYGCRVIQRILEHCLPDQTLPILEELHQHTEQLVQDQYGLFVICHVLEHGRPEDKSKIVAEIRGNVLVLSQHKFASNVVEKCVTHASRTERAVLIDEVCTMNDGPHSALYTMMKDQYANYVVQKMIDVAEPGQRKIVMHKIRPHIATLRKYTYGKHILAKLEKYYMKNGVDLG
How it was run: as §1

PUM1 PUF domain R5-RSN = PUM1 PUF domain R5-RSN (Homo sapiens, UniProt Q14671 828-1176, C1007R;R1008S;Q1011N)
How it was run: as §1

PUM1 PUF domain R8-KYP = PUM1 PUF domain R8-KYP (Homo sapiens, UniProt Q14671 828-1176, N1122K;Q1126P)
How it was run: as §1

PUM1 PUF domain R4-RGY = PUM1 PUF domain R4-RGY (Homo sapiens, UniProt Q14671 828-1176, N971R;H972G;Q975Y)
How it was run: as §1

PUM1 PUF domain R3-GRV = PUM1 PUF domain R3-GRV (Homo sapiens, UniProt Q14671 828-1176, C935G;Q939V)
How it was run: as §1

PUM1 PUF domain R5-MRE = PUM1 PUF domain R5-MRE (Homo sapiens, UniProt Q14671 828-1176, C1007M;Q1011E)
How it was run: as §1

PUM1 PUF domain R8-KHF = PUM1 PUF domain R8-KHF (Homo sapiens, UniProt Q14671 828-1176, N1122K;Y1123H;Q1126F)
How it was run: as §1

PUM1 PUF domain R3-KPG = PUM1 PUF domain R3-KPG (Homo sapiens, UniProt Q14671 828-1176, C935K;R936P;Q939G)
How it was run: as §1

With “GGCUAGAACUAGUGGAUCCCCCGGCGCCCGGCGGCUCGAGCCCGGGUAAGUGUAAAUGGUCUGCAUGCCGCCGGGCGCCAUGCCUGCAGGUCGACUCUAGAAAACAUG” as the sequence, how does the binding signal (PUM1 PUF domain R1-TFE) read?
Its binding signal is 6.33 log2 enrichment (interaction score).

With “GGCUAGAACUAGUGGAUCCCCCGGCGCCCGGCGGCUCGAGCCCGGGUAAGCGUAAAUAGUCUGCAUGCCGCCGGGCGCCAUGCCUGCAGGUCGACUCUAGAAAACAUG” as the sequence, how does the binding signal (PUM1 PUF domain R8-GWQ) read?
The binding signal was 3.56 log2 enrichment (interaction score).

How did the binding signal (PUM1 PUF domain R4-SCS) turn out when “GGCUAGAACUAGUGGAUCCCCCGGCGCCCGGCGGCUCGAGCCCGGGUAAGUGUAUAUAGUCUGCAUGCCGCCGGGCGCCAUGCCUGCAGGUCGACUCUAGAAAACAUG” was run?
Its binding signal is 1.72 log2 enrichment (interaction score).

And the binding signal (PUM1 PUF domain R4-HNI)?
The binding signal was 4.84 log2 enrichment (interaction score).

What does the source list for “GGCUAGAACUAGUGGAUCCCCCGGCGCCCGGCGGCUCGAGCCCGGGUAAGUGUAAAUAGUCUGCAUGCCGCCGGGCGCCAUGCCUGCAGGUCGACUCUAGAAAACAUG”?
binding signal (PUM1 PUF domain R6-LFC): 3.09 log2 enrichment (interaction score); binding signal (PUM1 PUF domain R5-RSN): 0.8 log2 enrichment (interaction score); binding signal (PUM1 PUF domain R8-KYP): 4.91 log2 enrichment (interaction score); binding signal (PUM1 PUF domain R4-RGY): 5.07 log2 enrichment (interaction score); binding signal (PUM1 PUF domain R3-GRV): 2.81 log2 enrichment (interaction score); binding signal (PUM1 PUF domain R8-GWQ): 2.82 log2 enrichment (interaction score); binding signal (PUM1 PUF domain R4-SCS): 2.13 log2 enrichment (interaction score); binding signal (PUM1 PUF domain R5-MRE): 1.14 log2 enrichment (interaction score)

With “GGCUAGAACUAGUGGAUCCCCCGGCGCCCGGCGGCUCGAGCCCGGGUAAGGGUAAAUAGUCUGCAUGCCGCCGGGCGCCAUGCCUGCAGGUCGACUCUAGAAAACAUG” as the sequence, how does the binding signal (PUM1 PUF domain R8-KHF) read?
Its binding signal is 2.25 log2 enrichment (interaction score).

“GGCUAGAACUAGUGGAUCCCCCGGCGCCCGGCGGCUCGAGCCCGGGUAAGUGUGAAUAGUCUGCAUGCCGCCGGGCGCCAUGCCUGCAGGUCGACUCUAGAAAACAUG” was tested. Which binding signal (PUM1 PUF domain R5-MRE) did it give?
Its binding signal is 2.77 log2 enrichment (interaction score).

Which binding signal (PUM1 PUF domain R1-TFE) does the source give for “GGCUAGAACUAGUGGAUCCCCCGGCGCCCGGCGGCUCGAGCCCGGGUAAGUGUAAAUUGUCUGCAUGCCGCCGGGCGCCAUGCCUGCAGGUCGACUCUAGAAAACAUG” here?
Its binding signal is 3.49 log2 enrichment (interaction score).

“GGCUAGAACUAGUGGAUCCCCCGGCGCCCGGCGGCUCGAGCCCGGGUAAGUGUAAUUAGUCUGCAUGCCGCCGGGCGCCAUGCCUGCAGGUCGACUCUAGAAAACAUG” was tested. Which binding signal (PUM1 PUF domain R3-KPG) did it give?
Its binding signal is 4.43 log2 enrichment (interaction score).

What about the binding signal (PUM1 PUF domain R3-GRV) of the same sequence?
Its binding signal is 1.12 log2 enrichment (interaction score).

Source: publication PMC8384837, “Expanding the binding specificity for RNA recognition by a PUF domain”
